Records with an inconclusive call do not appear. Where a call stands in place of a potency, no number is given. The source made the active and inactive calls. Unless noted, the call rests on the fitted dose curve; in most records, active means well fitted curve in the direction sought with a large enough effect; inconclusive means small, poorly fitted or top-dose-only effect, or another doubt; inactive means no such curve, though single readings can be large; an effect the other way counts as inactive or inconclusive.
Columns and labels:
[1] = molecular target: Ubiquitin carboxyl-terminal hydrolase 2 (Homo sapiens) (UniProt O75604); test: qHTS Validation Assay for Inhibitors of Ubiquitin-specific Protease USP2a Using CHOP2 as the Reporter (AID 463106)
Outline: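 10nM USP2 core + cpd, 30min RT; add 25nM Ub-CHOP2/25nM substrate; 60min RT; FI 485/531nm. Buffer Tris pH 8.0, CaCl2, BME, CHAPS. Norm. to NEM = 100% inhibition; time-zero read flags fluorescent artifacts.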

[2] = molecular target: DNA polymerase III PolC-type (Bacillus subtilis (strain 168)) (UniProt P13267); test: qHTS Validation Assay for the Inhibitors of DNA Replication in Gram-Positive Bacteria (AID 485295);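 further: reconstituted holoenzyme with PolC plus beta clamp SSB and primase; PicoGreen fluorescence of double-stranded DNA made on primed circular M13 template; series mostly up to about 57 µM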
Outline: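 Double-stranded DNA product detected by PicoGreen fluorescence after EDTA quench. Compound incubated with B. subtilis holoenzyme (PolC, beta subunit, SSB, primase) before substrate addition; primed replication of M13Gori with dNTPs and NTPs at room temperature; DMSO defines 0% inhibition.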

[3] = molecular target: Tumor susceptibility gene 101 protein (Homo sapiens) (UniProt Q99816); test: qHTS Validation Assay for Iinhibitors of HIV-1 Budding by Blocking the Interaction of PTAP/TSG101 (AID 485342; calls by dose curve)
Outline: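 Fluorescence polarization of 50 nM FITC-PTAP peptide bound to 10 uM Tsg101 binding domain was read after 20 min room-temperature incubation with compounds, in 10 mM HEPES pH 7.5, 0.15 M NaCl, 0.01% Tween 20.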

[4] = qHTS Validation Assay to Find Inhibitors of Chronic Active B-Cell Receptor Signaling (AID 485345; active means well fitted curve in the direction sought with a large enough effect in the main read-out, with a control signal flat, not every such curve was filed as active; further: potency means the concentration at half of the fitted maximal effect)
Outline: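 Read-out: ratio of filter-corrected green (IkappaBalpha fusion) to red (native) luciferase signal in doxycycline-induced TMD8 cells after 4 h at 37C. Titration spanned 46 uM–3 nM; Data were normalised to basal cells and 10 uM MG-132 wells.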

[5] = molecular target: Beta-2 adrenergic receptor (Homo sapiens) (UniProt P07550); test: qHTS validation assay of beta-arrestin-biased ligands of beta2-adrenergic receptor (AID 485366)
Outline: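 Values derive from curve-fitted %Activity of a luminescent beta-arrestin recruitment reporter; compounds tested up to 46 microM on Tango cells for 18 hr at 37 degrees C, 5% CO2.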

[6] = Quantitative high throughput screen for delayed death inhibitors of the malarial parasite plastid, 48 hour incubation (AID 488752); further: nearly all actives have a fitted effect of over 65% in size; further: potency means the concentration at half of the fitted maximal effect
Outline: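 One parasite generation (48 h, 37 C, 5% CO2) of luciferase-reporter P. falciparum in erythrocytes is run with test compound; decreased luminescence indicates inhibited growth.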

[7] = molecular target: Thioredoxin reductase 1, cytoplasmic (Rattus norvegicus) (UniProt O89049); test: qHTS Assay for Substrates of Mammalian Selenoprotein Thioredoxin Reductase 1 (TrxR1) (AID 488772);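 further: NADPH fluorescence in the first read after selenite addition and not the 8 min delta; series mostly up to about 57 µM; a drop in NADPH fluorescence below the no-compound background marks a TrxR1 substrate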
Outline: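 Quantitative HTS in Tris-HCl buffer at pH 7.5 with EDTA and Tween-20, using rat TrxR1, 400 uM NADPH and 400 uM selenite (final). A fall in initial NADPH fluorescence relative to background marked substrate behaviour.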

[8] = molecular target: Flap endonuclease 1 (Homo sapiens) (UniProt P39748); test: qHTS Validation Assay for the Inhibitors of Human Flap endonuclease 1 (FEN1) (AID 488816)
Outline: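 Readings taken at 0 and 15 min after starting the reaction with 50 nM (final) substrate supplied the signal. Compounds had first sat with 10 nM FEN1 reagent for 15 min at room temperature. Values come from Hill-equation concentration-response fits.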

[9] = molecular target: Methanococcus maripaludis chaperonin (MmCpn) (UniProt Q6LX38); test: High-Throughput Screening for Modulators of Cytosolic Chaperonin Activity: MmCpn Primary Screen (AID 488978);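 further: 50 nM MmCpn enzyme hydrolysing 30 µM ATP at 37 °C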
Outline: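 ATPase activity of 50 nM MmCpn was assayed with 30 uM ATP, 10 minutes at 37C, after a 5 min compound preincubation at room temperature. ADP production was read as HTRF emission at 590 and 665 nm.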

[10] = molecular target: Transient receptor potential cation channel subfamily V member 1 (Homo sapiens) (UniProt Q8NER1); test: HTS Assay for Compounds that Act as Enhancers of the Vanilloid Receptor 1 (AID 488979)
Outline: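 Calcium influx kinetics via Fluo-8 (480/520 nm) in TRPV1-expressing cells, 2000/well cultured overnight at 35.5C. Compound-alone read 3 min (agonist phase), followed by EC20 capsaicin challenge for 2 min (enhancer phase).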

[11] = molecular target: Thyrotropin receptor (Homo sapiens) (UniProt P16473); test: qHTS Assay for Antagonists of the Thyroid Stimulating Hormone Receptor (AID 488980); further: series mostly up to about 58 µM
Outline: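 Inhibition of cAMP raised by EC80 TSH (4 nM final) was read by HTRF, with lysate cAMP competing against cAMP-d2 for cryptate antibody after 30 min at room temperature. The cells were transfected HEK293 held in phosphodiesterase inhibitor RO 20-1724 at 70 uM.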

[12] = molecular target: D(1A) dopamine receptor (Homo sapiens) (UniProt P21728); test: HTS Assay for Allosteric Agonists of the Human D1 Dopamine Receptor: Primary Screen for Agonists (AID 488981)
Outline: (§1)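 Calcium flux in an inducible, force-coupled HEK293 Trex D1 line (overnight at 30 C): agonist mode is the 180 s kinetic read after compound; potentiator mode is the following 180 s read after dopamine at EC20.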

[13] = molecular target: D(1A) dopamine receptor (Homo sapiens) (UniProt P21728); test: HTS Assay for Allosteric Agonists of the Human D1 Dopamine Receptor: Primary Screen for Potentiators (AID 488982)
Outline: as §1

[14] = molecular target: D(1A) dopamine receptor (Homo sapiens) (UniProt P21728); test: HTS Assay for Allosteric Agonists of the Human D1 Dopamine Receptor: Primary Screen for Antagonists (AID 488983);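 further: calcium flux response to an EC80 dopamine challenge measured with no-wash dye; nearly all actives have a fitted effect of over 65% in size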; further: potency means the concentration at half of the fitted maximal effect
Outline: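 Screening of inducible HEK293 T-REx D1 cells: compound first, EC80 dopamine 180 s later, each phase read kinetically for calcium over 180 s.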

[15] = molecular target: M-phase phosphoprotein 8 (Homo sapiens) (UniProt Q99549); test: qHTS Validation Assay for Inhibitors for MPP8 Chromodomain Interactions with Methylated Histone Tails (AID 488949); further: nearly all actives have a fitted effect of over 55% in size; further: potency means the concentration at half of the fitted maximal effect
Outline: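 AlphaScreen proximity signal from streptavidin donor and Ni-chelate acceptor beads (10 ug/mL each) reported binding of MPP8 to trimethyl-K9 H3(1-18) peptide, both at 50 nM. The complex formed 30 min before a 30 min compound exposure at room temperature, in PBS pH 7.4.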

[16] = molecular target: Chromobox protein homolog 1 (Homo sapiens) (UniProt P83916); test: qHTS Validation Assay for Inhibitors of HP1-beta Chromodomain Interactions with Methylated Histone Tails (AID 488953); further: nearly all actives have a fitted effect of over 50% in size; further: potency means the concentration at half of the fitted maximal effect
Outline: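 Measured as loss of AlphaScreen luminescence from streptavidin donor and nickel acceptor beads (10 ug/mL final) bridging HP1-beta and biotin-H3(1-18)K9me3, each 50 nM. Compounds met the preassembled complex for 30 min at RT.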

[17] = Quantitative high throughput screen for delayed death inhibitors of the malarial parasite plastid, 96 hour incubation (AID 488745); further: potency means the concentration at half of the fitted maximal effect; nearly all actives have a fitted effect of over 70% in size
Outline: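 Growth of reporter-bearing P. falciparum in red cells is measured after 96 h with compound, covering two erythrocytic cycles. Luminescence from the integrated luciferase serves as the growth signal.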

[18] = molecular target: Thioredoxin reductase 1, cytoplasmic (Rattus norvegicus) (UniProt O89049); test: qHTS Assay for Inhibitors of Mammalian Selenoprotein Thioredoxin Reductase 1 (TrxR1) (AID 488773); settings: Potency: inhibition;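 further: drop in NADPH fluorescence over an 8 min run after selenite addition; series mostly up to about 57 µM; nearly all actives have a fitted effect of over 40% in size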
Outline: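 Steps: enzyme (90 nM) plus NADPH (400 uM final), 5 min at ~22 deg C; compound added, 15 min; selenite (400 uM final) added; fluorescence followed for 8 min. Concentration-response curves derived from the normalized delta values.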

[19] = molecular target: ATP-dependent 6-phosphofructokinase (Trypanosoma brucei brucei) (UniProt O15648); test: qHTS Validation Assay to Find Inhibitors of T. brucei phosphofructokinase (AID 485368)
Outline: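 Enzyme reaction in triethanolamine buffer pH 8.0 with 5 mM MgCl2, 0.01% Tween20 and 0.1% BSA; PFK 1.25 nM, F6P 0.5 mM, ATP 0.1 mM, 45 min RT. ADP quantified by ADP-Glo.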

Sequence of D(1A) dopamine receptor (Homo sapiens) (P21728 whole entry, looked up): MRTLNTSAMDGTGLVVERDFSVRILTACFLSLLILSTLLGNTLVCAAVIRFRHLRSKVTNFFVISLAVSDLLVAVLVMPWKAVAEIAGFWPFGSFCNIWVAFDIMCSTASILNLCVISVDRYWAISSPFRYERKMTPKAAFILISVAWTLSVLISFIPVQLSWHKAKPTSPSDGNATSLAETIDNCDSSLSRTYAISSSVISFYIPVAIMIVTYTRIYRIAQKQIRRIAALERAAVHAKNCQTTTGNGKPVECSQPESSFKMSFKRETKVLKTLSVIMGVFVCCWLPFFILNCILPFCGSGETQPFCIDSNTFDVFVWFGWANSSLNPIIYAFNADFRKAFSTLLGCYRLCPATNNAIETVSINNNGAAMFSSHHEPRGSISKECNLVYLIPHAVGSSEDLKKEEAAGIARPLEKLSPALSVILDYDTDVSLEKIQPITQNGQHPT
Sequence of Ubiquitin carboxyl-terminal hydrolase 2 (Homo sapiens) (O75604 whole entry, looked up): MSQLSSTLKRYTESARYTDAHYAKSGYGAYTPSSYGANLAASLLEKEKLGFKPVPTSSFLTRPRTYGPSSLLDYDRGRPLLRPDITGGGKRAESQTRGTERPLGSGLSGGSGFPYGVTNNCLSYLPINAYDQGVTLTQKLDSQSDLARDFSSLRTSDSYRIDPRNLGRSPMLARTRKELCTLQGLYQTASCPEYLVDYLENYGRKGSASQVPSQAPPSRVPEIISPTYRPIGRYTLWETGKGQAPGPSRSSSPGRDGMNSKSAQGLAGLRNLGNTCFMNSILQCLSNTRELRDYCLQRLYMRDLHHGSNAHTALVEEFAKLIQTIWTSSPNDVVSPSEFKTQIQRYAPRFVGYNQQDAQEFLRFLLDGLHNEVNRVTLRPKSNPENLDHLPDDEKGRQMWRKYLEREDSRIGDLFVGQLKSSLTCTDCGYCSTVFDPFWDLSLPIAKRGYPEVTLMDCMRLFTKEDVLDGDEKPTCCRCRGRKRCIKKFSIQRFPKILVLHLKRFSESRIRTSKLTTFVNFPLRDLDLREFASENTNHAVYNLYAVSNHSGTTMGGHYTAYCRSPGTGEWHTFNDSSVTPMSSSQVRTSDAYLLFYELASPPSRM
Sequence of DNA polymerase III PolC-type (Bacillus subtilis (strain 168)) (P13267 whole entry, looked up): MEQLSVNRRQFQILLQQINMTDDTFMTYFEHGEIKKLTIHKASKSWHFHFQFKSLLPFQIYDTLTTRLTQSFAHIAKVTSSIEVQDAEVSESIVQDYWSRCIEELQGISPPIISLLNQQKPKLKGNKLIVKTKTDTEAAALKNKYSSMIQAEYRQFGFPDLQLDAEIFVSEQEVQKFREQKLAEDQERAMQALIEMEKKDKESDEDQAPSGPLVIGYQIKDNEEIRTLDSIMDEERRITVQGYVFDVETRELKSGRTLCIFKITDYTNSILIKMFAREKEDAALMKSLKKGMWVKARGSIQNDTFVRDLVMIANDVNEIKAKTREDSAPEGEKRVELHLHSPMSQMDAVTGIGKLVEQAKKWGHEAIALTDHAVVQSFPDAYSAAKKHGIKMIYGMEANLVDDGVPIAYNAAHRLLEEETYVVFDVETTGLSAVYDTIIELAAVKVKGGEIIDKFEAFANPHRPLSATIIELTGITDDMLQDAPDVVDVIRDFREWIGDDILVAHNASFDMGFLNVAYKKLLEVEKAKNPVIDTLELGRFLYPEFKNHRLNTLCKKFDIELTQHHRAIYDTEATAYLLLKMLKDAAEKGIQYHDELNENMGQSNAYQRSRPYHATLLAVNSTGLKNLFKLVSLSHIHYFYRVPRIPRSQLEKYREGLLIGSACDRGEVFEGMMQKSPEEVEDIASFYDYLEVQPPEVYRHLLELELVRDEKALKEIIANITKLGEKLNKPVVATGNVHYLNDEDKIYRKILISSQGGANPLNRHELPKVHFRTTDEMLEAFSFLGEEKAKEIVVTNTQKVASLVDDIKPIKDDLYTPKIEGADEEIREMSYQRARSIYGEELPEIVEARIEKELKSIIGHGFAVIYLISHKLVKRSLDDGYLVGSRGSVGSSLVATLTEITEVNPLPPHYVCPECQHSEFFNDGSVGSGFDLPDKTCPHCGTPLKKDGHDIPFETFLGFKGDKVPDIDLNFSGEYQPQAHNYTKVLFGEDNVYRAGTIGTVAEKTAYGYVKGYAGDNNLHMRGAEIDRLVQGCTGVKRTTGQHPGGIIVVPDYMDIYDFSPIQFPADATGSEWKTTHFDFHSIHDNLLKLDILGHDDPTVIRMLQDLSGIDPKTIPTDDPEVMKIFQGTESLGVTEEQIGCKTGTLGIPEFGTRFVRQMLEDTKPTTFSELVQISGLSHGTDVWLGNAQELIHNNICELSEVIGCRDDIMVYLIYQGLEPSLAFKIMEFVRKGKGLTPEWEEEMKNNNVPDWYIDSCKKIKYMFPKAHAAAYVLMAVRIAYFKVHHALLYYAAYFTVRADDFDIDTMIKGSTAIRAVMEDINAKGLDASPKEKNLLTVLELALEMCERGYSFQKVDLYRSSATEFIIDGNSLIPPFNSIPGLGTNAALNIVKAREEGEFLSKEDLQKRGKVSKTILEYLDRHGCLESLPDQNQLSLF
Sequence of Thyrotropin receptor (Homo sapiens) (P16473 whole entry, looked up): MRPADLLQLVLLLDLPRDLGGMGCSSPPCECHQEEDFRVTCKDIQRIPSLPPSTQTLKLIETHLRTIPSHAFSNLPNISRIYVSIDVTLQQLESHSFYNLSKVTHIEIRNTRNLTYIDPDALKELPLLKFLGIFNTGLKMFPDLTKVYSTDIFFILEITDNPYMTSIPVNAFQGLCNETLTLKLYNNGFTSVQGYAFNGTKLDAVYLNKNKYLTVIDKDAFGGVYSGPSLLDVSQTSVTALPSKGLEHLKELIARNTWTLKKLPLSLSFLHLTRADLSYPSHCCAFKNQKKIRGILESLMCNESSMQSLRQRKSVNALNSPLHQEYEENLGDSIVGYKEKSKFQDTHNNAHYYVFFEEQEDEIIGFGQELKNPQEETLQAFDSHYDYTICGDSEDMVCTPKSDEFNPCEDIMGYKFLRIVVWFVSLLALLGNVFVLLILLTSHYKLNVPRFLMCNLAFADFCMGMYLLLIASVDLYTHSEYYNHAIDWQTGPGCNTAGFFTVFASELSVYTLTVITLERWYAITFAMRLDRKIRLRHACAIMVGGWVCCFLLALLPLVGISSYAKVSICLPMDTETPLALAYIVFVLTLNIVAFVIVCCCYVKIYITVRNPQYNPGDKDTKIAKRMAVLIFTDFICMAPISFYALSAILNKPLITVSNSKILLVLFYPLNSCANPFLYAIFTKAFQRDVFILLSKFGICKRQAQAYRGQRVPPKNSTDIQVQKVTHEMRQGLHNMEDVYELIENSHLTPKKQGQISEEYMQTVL
Sequence of Flap endonuclease 1 (Homo sapiens) (P39748 whole entry, looked up): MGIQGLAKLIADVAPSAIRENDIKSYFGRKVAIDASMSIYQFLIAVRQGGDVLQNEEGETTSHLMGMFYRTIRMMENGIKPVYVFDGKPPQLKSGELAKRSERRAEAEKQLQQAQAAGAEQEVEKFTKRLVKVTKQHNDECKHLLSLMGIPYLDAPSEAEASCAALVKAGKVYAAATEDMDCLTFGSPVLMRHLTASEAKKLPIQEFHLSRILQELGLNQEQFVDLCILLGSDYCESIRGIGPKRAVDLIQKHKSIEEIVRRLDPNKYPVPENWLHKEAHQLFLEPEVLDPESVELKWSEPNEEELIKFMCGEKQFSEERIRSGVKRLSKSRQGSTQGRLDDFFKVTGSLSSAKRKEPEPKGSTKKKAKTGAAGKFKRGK
Sequence of Chromobox protein homolog 1 (Homo sapiens) (P83916 whole entry, looked up): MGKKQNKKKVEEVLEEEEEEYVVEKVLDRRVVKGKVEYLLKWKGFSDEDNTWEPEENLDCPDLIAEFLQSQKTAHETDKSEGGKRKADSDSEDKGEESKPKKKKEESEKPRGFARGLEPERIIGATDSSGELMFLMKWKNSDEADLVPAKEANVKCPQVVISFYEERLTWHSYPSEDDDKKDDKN
Sequence of M-phase phosphoprotein 8 (Homo sapiens) (Q99549 whole entry, looked up): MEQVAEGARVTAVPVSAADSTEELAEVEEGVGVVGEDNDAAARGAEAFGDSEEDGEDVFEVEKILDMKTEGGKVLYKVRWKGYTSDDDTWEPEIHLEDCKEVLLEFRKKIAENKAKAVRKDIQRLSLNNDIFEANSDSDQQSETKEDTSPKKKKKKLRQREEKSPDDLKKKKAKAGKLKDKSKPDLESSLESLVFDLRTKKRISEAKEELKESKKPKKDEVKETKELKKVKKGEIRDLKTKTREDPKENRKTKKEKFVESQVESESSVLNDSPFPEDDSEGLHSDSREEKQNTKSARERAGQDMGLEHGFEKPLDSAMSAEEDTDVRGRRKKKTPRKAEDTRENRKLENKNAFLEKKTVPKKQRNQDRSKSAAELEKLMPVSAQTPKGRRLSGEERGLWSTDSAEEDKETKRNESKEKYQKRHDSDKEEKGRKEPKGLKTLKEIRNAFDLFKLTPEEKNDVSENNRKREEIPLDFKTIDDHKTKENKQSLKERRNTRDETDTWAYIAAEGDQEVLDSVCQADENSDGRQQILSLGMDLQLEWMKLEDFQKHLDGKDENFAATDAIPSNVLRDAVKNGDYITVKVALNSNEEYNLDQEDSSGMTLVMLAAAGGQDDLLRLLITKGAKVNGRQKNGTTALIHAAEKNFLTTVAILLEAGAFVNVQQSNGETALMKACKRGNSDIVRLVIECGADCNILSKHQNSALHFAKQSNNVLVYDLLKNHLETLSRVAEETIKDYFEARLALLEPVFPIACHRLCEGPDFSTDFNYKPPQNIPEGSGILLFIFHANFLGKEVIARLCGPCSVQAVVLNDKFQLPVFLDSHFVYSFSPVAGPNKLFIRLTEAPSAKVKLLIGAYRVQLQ

| Compound | Potency [1] | Potency [2] | outcome [3] | Potency [4] | outcome [5] | Potency [6] | outcome [7] | Potency [8] | outcome [9] | outcome [10] | outcome [11] | Potency [12] | Potency [13] | Potency [14] | Potency [15] | Potency [16] | Potency [17] | Potency [18] | Potency [19] |
| --- | --- | --- | --- | --- | --- | --- | --- | --- | --- | --- | --- | --- | --- | --- | --- | --- | --- | --- | --- |
| Cc1cnc(C(=O)NCCc2ccc(S(=O)(=O)NC(=O)NC3CCCCC3)cc2)cn1 | inactive | inactive | inactive | inactive | inactive | inactive | inactive | inactive | inactive | inactive | inactive | inactive | inactive | inactive | – | – | – | – | – |
| Nc1ccn([C@H]2CC[C@@H](CO)O2)c(=O)n1 | inactive | inactive | inactive | inactive | inactive | inactive | inactive | inactive | inactive | inactive | inactive | inactive | inactive | inactive | inactive | inactive | – | – | – |
| O=C(c1ccc(OCCN2CCCCC2)cc1)c1c(-c2ccc(O)cc2)sc2cc(O)ccc12 | inactive | inactive | inactive | 20.6 µM (active) | inactive | – | inactive | inactive | inactive | – | – | inactive | – | inactive | 20 µM (active) | 31.6 µM (active) | – | – | – |
| Cc1cc(C(C)(C)C)cc(C)c1CC1=NCCN1 | inactive | inactive | inactive | inactive | inactive | inactive | inactive | inactive | inactive | inactive | inactive | inactive | inactive | inactive | – | inactive | – | – | – |
| CCCNCC(O)COc1ccccc1C(=O)CCc1ccccc1 (stereo not given) | inactive | inactive | inactive | – | inactive | 2.33 µM (active) | inactive | inactive | inactive | – | inactive | inactive | inactive | 10 µM (active) | – | inactive | 2.62 µM (active) | – | – |
| Cc1cn([C@H]2C[C@H](N=[N+]=[N-])[C@@H](CO)O2)c(=O)[nH]c1=O | inactive | inactive | inactive | inactive | inactive | – | inactive | inactive | inactive | – | – | inactive | inactive | inactive | inactive | inactive | – | – | – |
| CC(C)NCC(O)COc1ccc(CCOCC2CC2)cc1 (stereo not given) | inactive | inactive | inactive | inactive | – | inactive | inactive | inactive | inactive | inactive | – | inactive | inactive | inactive | inactive | inactive | – | – | – |
| CN1CCC(=C2c3ccccc3C=Cc3ccccc32)CC1 | inactive | inactive | inactive | inactive | inactive | – | inactive | – | – | – | inactive | inactive | inactive | – | inactive | – | – | – | – |
| O=c1[nH]cc(F)c(=O)[nH]1 | inactive | inactive | inactive | inactive | inactive | – | inactive | – | inactive | inactive | inactive | inactive | inactive | inactive | inactive | inactive | – | inactive | – |
| CC[N+](CC)(CC)CCOc1cccc(OCC[N+](CC)(CC)CC)c1OCC[N+](CC)(CC)CC | inactive | inactive | inactive | inactive | inactive | inactive | inactive | inactive | inactive | inactive | inactive | inactive | inactive | inactive | – | – | – | – | – |
| CC(C)NCC(O)c1ccc(O)c(O)c1 (stereo not given) | inactive | inactive | inactive | inactive | – | inactive | inactive | inactive | inactive | inactive | inactive | inactive | inactive | inactive | inactive | 0.0106 µM (active) | – | – | – |
| NCCc1cnc[nH]1 | inactive | inactive | inactive | inactive | inactive | inactive | – | inactive | inactive | inactive | inactive | inactive | inactive | inactive | inactive | inactive | – | inactive | – |
| O=C(C1CCCCC1)N1CC(=O)N2CCc3ccccc3C2C1 (stereo not given) | inactive | inactive | inactive | inactive | inactive | inactive | inactive | inactive | inactive | inactive | – | inactive | inactive | inactive | inactive | inactive | – | – | – |
| CNCCCC12CCC(c3ccccc31)c1ccccc12 | inactive | inactive | inactive | – | inactive | inactive | inactive | inactive | inactive | – | inactive | – | inactive | – | inactive | inactive | – | – | inactive |
| O=C(CCCN1CCC(O)(c2ccc(Cl)cc2)CC1)c1ccc(F)cc1 | inactive | inactive | inactive | inactive | inactive | 10.4 µM (active) | inactive | – | inactive | – | inactive | – | – | – | – | – | – | – | – |

— PubChem BioAssay (NCATS)
